Data on 44 compounds can be found in paper PMC4336329 (PLoS ONE, 2015).

The whole screen tested about 310,000 compounds, of which about 2,200 (0.71%) showed an effect of 50% or more. The effect is printed as a negative number. What follows is part of a selection rich in strong results, with near analogues and random picks from the rest.

Sequence of human ether-à-go-go-related gene (hERG) potassium channel (Q12809 whole entry, looked up): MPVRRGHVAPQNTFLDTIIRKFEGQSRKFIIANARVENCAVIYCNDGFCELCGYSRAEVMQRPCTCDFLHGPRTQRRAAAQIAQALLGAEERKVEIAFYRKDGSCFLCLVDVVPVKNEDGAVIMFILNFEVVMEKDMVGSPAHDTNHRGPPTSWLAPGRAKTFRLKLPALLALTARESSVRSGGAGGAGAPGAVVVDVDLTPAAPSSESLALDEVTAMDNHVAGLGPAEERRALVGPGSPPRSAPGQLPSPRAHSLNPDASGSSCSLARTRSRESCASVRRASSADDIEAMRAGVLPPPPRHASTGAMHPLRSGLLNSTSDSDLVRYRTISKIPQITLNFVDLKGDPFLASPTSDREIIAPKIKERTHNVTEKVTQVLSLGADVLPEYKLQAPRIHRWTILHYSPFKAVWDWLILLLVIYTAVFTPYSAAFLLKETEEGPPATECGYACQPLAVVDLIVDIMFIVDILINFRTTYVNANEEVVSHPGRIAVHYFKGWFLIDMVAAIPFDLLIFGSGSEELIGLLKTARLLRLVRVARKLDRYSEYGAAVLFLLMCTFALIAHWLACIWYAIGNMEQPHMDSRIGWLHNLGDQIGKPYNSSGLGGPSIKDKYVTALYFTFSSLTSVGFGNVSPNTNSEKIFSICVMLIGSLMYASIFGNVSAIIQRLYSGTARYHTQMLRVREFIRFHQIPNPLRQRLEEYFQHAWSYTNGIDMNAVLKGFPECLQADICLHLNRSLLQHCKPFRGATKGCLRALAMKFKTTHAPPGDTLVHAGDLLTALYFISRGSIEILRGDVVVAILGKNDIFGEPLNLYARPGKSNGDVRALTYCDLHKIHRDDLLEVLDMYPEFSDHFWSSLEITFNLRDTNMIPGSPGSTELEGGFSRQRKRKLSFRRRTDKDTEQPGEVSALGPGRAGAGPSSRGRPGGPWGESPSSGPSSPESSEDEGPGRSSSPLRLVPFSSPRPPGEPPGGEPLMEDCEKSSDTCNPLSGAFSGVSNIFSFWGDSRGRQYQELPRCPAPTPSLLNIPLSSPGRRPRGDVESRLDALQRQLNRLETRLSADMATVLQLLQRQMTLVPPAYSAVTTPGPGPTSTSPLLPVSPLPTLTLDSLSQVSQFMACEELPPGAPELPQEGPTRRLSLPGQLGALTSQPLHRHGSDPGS

This assay concerns the target human ether-à-go-go-related gene (hERG) potassium channel (human, UniProt Q12809). The experiment in a line: primary screen, population patch clamp on CHO cells stably expressing hERG; higher = less effect of the substance. Here is the method: Briefly, Chinese hamster ovary (CHO) cells stably expressing the hERG channel were dislodged from tissue culture flasks and dispensed into PPC plates. […] During the recording, background leak currents were estimated by a 100 ms step to -80 mV from an initial holding potential of -70 mV and subtracted from the subsequent current measurement. The campaign was conducted in two phases using slight differences in recording protocol. In the first phase, the initial voltage pulse used a 100 ms step to -30 mV from a holding potential of -70 mV, a 2 s conditioning step to +25 mV, and a 2 s test step to -30 mV. During the second phase of the screen, the potential during the conditioning step was raised to +45 mV. In both phases of the campaign, a secondary voltage pulse was applied using the same parameters as the second phase initial pulse. The initial and secondary pulses were applied in the absence of compound, and upon application of 1 μM and 10 μM test concentrations. Small molecule effects on hERG current density were quantified by […].
Regarding `CCCn1c(N)c(N(CCOC)C(=O)c2ccc(F)cc2)c(=O)[nH]c1=O`, the “hERG current change (%, negative = inhibition) at 1uM” value is on record as 12.9%.

Turning to `O=C(N1CCN(CCO)CC1)N1c2ccccc2C=Cc2ccccc21`, the “hERG current change (%, negative = inhibition) at 1uM” value is 13%.

On to `O=C(O)C(=O)O.c1ccc(-c2ccccc2OCCCCN2CCCCCC2)cc1`, for which the “hERG current change (%, negative = inhibition) at 1uM” value is reported as -48.2%.

As for `CC1(C)Oc2ccc3ccc(=O)oc3c2C(N2CCCCC2)C1O` (centres unmarked), the “hERG current change (%, negative = inhibition) at 1uM” value turned out to be 0.376%.

Take `Cc1ccc(Nc2nc(N)nc(CSc3nc(C)cc(C)n3)n2)cc1`: the “hERG current change (%, negative = inhibition) at 1uM” value stood at 8.5%.

Regarding `O=C(COc1ccccc1)Nc1c(C(=O)N2CCC(N3CCCCC3)CC2)oc2ccccc12`, the “hERG current change (%, negative = inhibition) at 1uM” value is -9.1%.

As for `CCCCn1c(NC(=O)c2ccco2)c(C(=O)OCC)c2nc3ccccc3nc21`, the “hERG current change (%, negative = inhibition) at 1uM” value was -22%.

On to `Cc1nc2ccccn2c1CN(C)C(=O)C1CCC(=O)N(Cc2cccc(F)c2)C1` (centres unmarked), for which the “hERG current change (%, negative = inhibition) at 1uM” value is -58%.

Take `O=C(NC1CCN(Cc2cccc([N+](=O)[O-])c2)CC1)c1ccccc1`: the “hERG current change (%, negative = inhibition) at 1uM” value is -3.19%.

With `O=C(CN1CCCCC1)NCC(=O)Nc1ccc(Br)cc1C(=O)c1ccccc1`, the “hERG current change (%, negative = inhibition) at 1uM” value is -77.2%.

Take `O=C1CCCC(O)=C1C1NCCc2ccccc21` (centres unmarked): the “hERG current change (%, negative = inhibition) at 1uM” value was 9.52%.

With `COc1cc(OC)c(C2=NOC(C(=O)N3CCN(C(=O)c4ccco4)CC3)C2)cc1Cl` (centres unmarked), the “hERG current change (%, negative = inhibition) at 1uM” value is listed as -12.8%.

On to `COc1ccc(C2C(C(=O)N3CCN(c4ccccn4)CC3)CC(=O)N2c2ccc(OC)cc2)cc1` (centres unmarked), for which the “hERG current change (%, negative = inhibition) at 1uM” value was -50.6%.

Consider `COc1ccc(Cn2c(C)nc3ccc([N+](=O)[O-])cc3c2=O)cc1`, for which the “hERG current change (%, negative = inhibition) at 1uM” value was 5.96%.

For `CCOc1ccccc1NC1c2ccccc2C(=O)N1Cc1ccco1` (centres unmarked), the “hERG current change (%, negative = inhibition) at 1uM” value is given as 7.42%.

Consider `Cc1nn2c(NCCOCCO)c3c(nc2c1-c1ccccc1)CCCC3`, for which the “hERG current change (%, negative = inhibition) at 1uM” value is listed as -75.3%.

For `CC(C)C(=O)N1CCN(CCN=CC2=C(O)CC(c3ccco3)CC2=O)CC1` (centres unmarked), the “hERG current change (%, negative = inhibition) at 1uM” value worked out at 14%.

As for `CCCCCOc1ccc(CSC(=N)N)cc1[N+](=O)[O-].Cl`, the “hERG current change (%, negative = inhibition) at 1uM” value was determined as -3.45%.

Consider `CC1(C)Cc2cccc(OCC(=O)N3CCN(c4ccc([N+](=O)[O-])cc4)CC3)c2O1`, for which the “hERG current change (%, negative = inhibition) at 1uM” value was -51.8%.

Regarding `COc1ccc2c(c1)C(NC(C)=O)C(=O)N2CCc1ccccc1` (centres unmarked), the “hERG current change (%, negative = inhibition) at 1uM” value is 3.02%.

Take `Cc1coc2cc3oc(=O)c(CC(=O)N4C[C@H]5C[C@@H](C4)c4cccc(=O)n4C5)c(C)c3cc12`: the “hERG current change (%, negative = inhibition) at 1uM” value is reported as 4%.

Turning to `COc1ccc(-c2[nH]ncc2CN2CCC(c3ccncc3)CC2)cc1F`, the “hERG current change (%, negative = inhibition) at 1uM” value is -51.4%.

In the case of `Cn1c(=O)cc(OCCCC(=O)Nc2ccc3c(c2)OCCO3)c2ccccc21`, the “hERG current change (%, negative = inhibition) at 1uM” value was 17.2%.

With `COc1ccc(C2C(C(=O)Nc3ccccc3OC)=C(C)Nc3nnnn32)c(OC)c1` (centres unmarked), the “hERG current change (%, negative = inhibition) at 1uM” value is 7.88%.

As for `COc1ccc(C2OC(=O)CC2C(=O)N2CCN(c3cc(Cl)ccc3C)CC2)cc1OC` (centres unmarked), the “hERG current change (%, negative = inhibition) at 1uM” value is reported as 7.68%.

As for `O=C(N/C(=C/c1cccnc1)C(=O)N1CCCCCC1)c1ccccc1`, the “hERG current change (%, negative = inhibition) at 1uM” value is 6.71%.

On to `CCN1CCS/C1=C/C=C/C1=[N+](CC)CCS1.[I-]`, for which the “hERG current change (%, negative = inhibition) at 1uM” value is reported as 3.64%.

Consider `Cc1cc(Cn2nnc3ccccc32)c(O)c(C(C)(C)C)c1`, for which the “hERG current change (%, negative = inhibition) at 1uM” value was found to be 23.6%.

As for `O=C(CN1C(=O)NC2(CCCC2)C1=O)Nc1ccc(Cl)c(C(F)(F)F)c1`, the “hERG current change (%, negative = inhibition) at 1uM” value is given as 9.87%.

Consider `COc1ccc(CSC2=NCCN2)cc1Cl.Cl`, for which the “hERG current change (%, negative = inhibition) at 1uM” value is on record as -7.52%.

On to `CCCCN(CCCC)CCNC(=O)CN1C(=O)CSc2ccc(S(=O)(=O)N3CCOCC3)cc21`, for which the “hERG current change (%, negative = inhibition) at 1uM” value is recorded as -3.76%.

`N=c1c(C(=O)NCc2ccc(F)cc2)cc2c(=O)n3ccccc3nc2n1Cc1ccco1`: the “hERG current change (%, negative = inhibition) at 1uM” value is on record as -85%.

In the case of `Cc1ccc(S(=O)(=O)N2CCN(C(=O)c3cc(S(=O)(=O)N(C)C)ccc3N3CCCC3)CC2)cc1`, the “hERG current change (%, negative = inhibition) at 1uM” value is listed as 13.1%.

For `C=CCn1c(SCC(O)Cn2c3ccccc3c3ccccc32)nnc1-c1ccco1` (centres unmarked), the “hERG current change (%, negative = inhibition) at 1uM” value turned out to be 13.9%.

On to `O=C(Nc1ccc2c(c1)OCCO2)C1CCN(C(=O)c2ccc([N+](=O)[O-])cc2)CC1`, for which the “hERG current change (%, negative = inhibition) at 1uM” value is -16.3%.

Consider `N#Cc1ccc(CN2CCN(C(=O)CCNS(=O)(=O)c3ccc(F)c(F)c3)CC2)cc1`, for which the “hERG current change (%, negative = inhibition) at 1uM” value is listed as -62.3%.

Regarding `CCCc1nc2c(o1)CC(CC(C)SCC)CC2=O` (centres unmarked), the “hERG current change (%, negative = inhibition) at 1uM” value was -11.3%.

For the compound `O/N=C(\COc1ccccc1O)c1ccccc1`, the “hERG current change (%, negative = inhibition) at 1uM” value turned out to be -0.796%.

As to `CCCCn1c(N)c(N(CCOC)C(=O)C2CCN(S(=O)(=O)c3ccc(C)cc3C)CC2)c(=O)[nH]c1=O`, the “hERG current change (%, negative = inhibition) at 1uM” value turned out to be 14.6%.

As to `CCOC(=O)c1ccc(NC(=O)N2C[C@@H]3C[C@@H](C2)c2cccc(=O)n2C3)cc1`, the “hERG current change (%, negative = inhibition) at 1uM” value was determined as 7.4%.

With `Cl.N=c1n(Cc2ccccc2)c2ccccc2n1CC(O)COc1ccccc1` (centres unmarked), the “hERG current change (%, negative = inhibition) at 1uM” value is recorded as -55.8%.

As to `CCOC(=O)C1(CCCc2ccccc2)CCN(C(=O)C2CCCO2)CC1` (centres unmarked), the “hERG current change (%, negative = inhibition) at 1uM” value is recorded as 5.58%.

For `CCOC(=O)c1cc2c(=O)n3cccc(C)c3nc2n(CCCOC)c1=NC(=O)c1cccnc1`, the “hERG current change (%, negative = inhibition) at 1uM” value is given as -65.4%.

`Cl.O=C(c1ccccc1)c1coc2ccc(O)c(CN3CCOCC3)c12`: the “hERG current change (%, negative = inhibition) at 1uM” value is reported as -21%.
